From PubChem BioAssay AID1159580 (chemical genetic matrix, 2015)
The whole screen tested about 5,500 compounds, of which about 2,000 (36%) were called active. Inconclusive results (about 18%) are left out. Rule as the data show it: active = normalized growth mostly below about 0.91 (no sharp cut-off); inconclusive = no clear call, values can overlap the other calls; inactive = mostly above about 0.92. Some of the results follow.

Experiment: chemical genetic growth profiling, strain panel (AID 1159580);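 also: tested at 20 µM; growth read once vehicle control cultures reached saturation at 30 °C; 1 = growth at the plate median or of vehicle wells; lower values mean less growth of the strain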
Settings: S. cerevisiae deletion strains, growth OD
[1] = locus YHR030C, strain SLT2, stronger effect = lower value

Measured: normalized growth

CCOC(=O)Nc1ccsc1C(=O)OC
inactive: locus YAL013W, strain DEP1, stronger effect = lower value 0.997 | locus YBR229C, strain ROT2, stronger effect = lower value 1 | locus YCL061C, strain MRC1, stronger effect = lower value 0.999 | locus YDL101C, strain DUN1, stronger effect = lower value 0.988 | locus YDL134C, strain PPH21, stronger effect = lower value 1 | locus YDR150W, strain NUM1, stronger effect = lower value 0.975 | locus YEL061C, strain CIN8, stronger effect = lower value 0.974 | locus YGR078C, strain PAC10, stronger effect = lower value 0.986 | [1] 1 | locus YHR087W, strain rtc3, stronger effect = lower value 1 | locus YJR043C, strain POL32, stronger effect = lower value 1 | locus YJR075W, strain HOC1, stronger effect = lower value 0.986 | locus YKL190W, strain CNB1, stronger effect = lower value 1 | locus YLR039C, strain RIC1, stronger effect = lower value 0.983 | locus YLR058C, strain SHM2 (second series), stronger effect = lower value 1 | locus YLR085C, strain ARP6, stronger effect = lower value 0.988 | locus YLR262C, strain YPT6, stronger effect = lower value 0.996 | locus YML094W, strain GIM5, stronger effect = lower value 0.985 | locus YMR219W, strain ESC1, stronger effect = lower value 1 | locus YMR263W, strain SAP30, stronger effect = lower value 1.02 | locus YMR307W, strain GAS1, stronger effect = lower value 1.07 | locus YNL153C, strain GIM3, stronger effect = lower value 0.987 | locus YNL298W, strain CLA4 (second series), stronger effect = lower value 1.02 | locus YNL322C, strain KRE1, stronger effect = lower value 0.983 | locus YNR030W, strain Alg12, stronger effect = lower value 1.01 | locus YPL055C, strain LGE1, stronger effect = lower value 0.981 | locus YPL241C, strain CIN2, stronger effect = lower value 1.08 | locus YPR135W, strain CTF4, stronger effect = lower value 0.947

COC(=O)c1sccc1-c1ccc(/C=C/[N+](=O)[O-])o1
inactive: locus YBL105C, strain PKC1, stronger effect = lower value 0.964 | locus YBR135W, strain CKS1, stronger effect = lower value 0.96 | locus YBR136W, strain MEC1, stronger effect = lower value 0.968 | locus YBR160W, strain CDC28, stronger effect = lower value 0.952 | locus YDL017W, strain CDC7, stronger effect = lower value 0.974 | locus YDL028C, strain MPS1, stronger effect = lower value 0.959 | locus YDL108W, strain KIN28, stronger effect = lower value 0.965 | locus YDR052C, strain DBF4, stronger effect = lower value 0.981 | locus YDR226W, strain ADK1, stronger effect = lower value 0.961 | locus YFR003C, strain YPI1, stronger effect = lower value 0.966 | locus YFR028C, strain CDC14, stronger effect = lower value 0.978 | locus YGR092W, strain DBF2, stronger effect = lower value 0.874 | locus YIL147C, strain SLN1, stronger effect = lower value 0.964 | locus YJL128C, strain PBS2, stronger effect = lower value 0.907 | locus YJR016C, strain ILV3, stronger effect = lower value 0.974 | locus YKL048C, strain ELM1, stronger effect = lower value 0.939 | locus YKL101W, strain HSL1, stronger effect = lower value 0.886 | locus YKL203C, strain TOR2, stronger effect = lower value 0.893 | locus YNL006W, strain LST8, stronger effect = lower value 0.958 | locus YNL207W, strain RIO2, stronger effect = lower value 0.977 | locus YNL307C, strain MCK1 (second series), stronger effect = lower value 0.823 | locus YOR061W, strain CKA2, stronger effect = lower value 0.729 | locus YOR119C, strain RIO1, stronger effect = lower value 0.875 | locus YOR329C, strain SCD5, stronger effect = lower value 0.965 | locus YPL209C, strain IPL1, stronger effect = lower value 0.969 | locus YPR025C, strain CCL1, stronger effect = lower value 0.955 | locus YPR106W, strain ISR1, stronger effect = lower value 0.959 | locus YPR111W, strain DBF20, stronger effect = lower value 0.961 | strain NNK1, stronger effect = lower value 0.963
active: locus YDL214C, strain PRR2, stronger effect = lower value 0.126 | locus YDR477W, strain SNF1, stronger effect = lower value 0.518 | locus YER123W, strain YCK3, stronger effect = lower value 0.155 | locus YER133W, strain GLC7, stronger effect = lower value 0.121 | locus YFL009W, strain cdc4, stronger effect = lower value 0.718 | locus YFR019W, strain FAB1, stronger effect = lower value 0.154 | locus YGR040W, strain KSS1, stronger effect = lower value 0.551 | locus YGR052W, strain FMP48, stronger effect = lower value 0.268 | [1] 0.0849 | locus YHR079C, strain IRE1, stronger effect = lower value 0.113 | locus YHR082C, strain KSP1, stronger effect = lower value 0.178 | locus YHR205W, strain SCH9, stronger effect = lower value 0.509 | locus YJL095W, strain BCK1, stronger effect = lower value 0.126 | locus YJL157C, strain FAR1, stronger effect = lower value 0.14 | locus YJR066W, strain TOR1 (second series), stronger effect = lower value 0.0869 | locus YJR066W, strain TOR1, stronger effect = lower value 0.103 | locus YKL067W, strain YNK1, stronger effect = lower value 0.185 | locus YLR113W, strain HOG1, stronger effect = lower value 0.181 | locus YLR133W, strain CKI1, stronger effect = lower value 0.638 | locus YLR403W, strain SFP1, stronger effect = lower value 0.517 | locus YML070W, strain DAK1, stronger effect = lower value 0.111 | locus YMR205C, strain PFK2 (second series), stronger effect = lower value 0.704 | locus YNL020C, strain ARK1, stronger effect = lower value 0.702 | locus YNL183C, strain NPR1, stronger effect = lower value 0.0989 | locus YOL136C, strain PFK27, stronger effect = lower value 0.107 | locus YOR231W, strain MKK1, stronger effect = lower value 0.135 | locus YPL031C, strain PHO85, stronger effect = lower value 0.25 | locus YPL153C, strain RAD53, stronger effect = lower value 0.0913 | locus YPL204W, strain HRR25, stronger effect = lower value 0.091 | locus YPL256C, strain CLN2, stronger effect = lower value 0.147
